Compounds without any hit were thinned out: in the full panel of roughly 83,000, 20% have a hit.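 Negative percent growth values reflect cell death: -40 means 40% of the cells present at the start died, and -100 means all died.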 A number with no mark means an inactive call. The source made the active and inactive calls. How the source made its calls: active means growth percent below 10; inactive means the rest.
Columns and labels:
Assay in all cases: NCI-60 one-dose screen, 48 h (100 = growth as untreated, 0 = no growth, -100 = all killed)
Settings in all cases: 10 µM unless noted
DU-145 prostate = tested on: DU-145 prostate
K-562 leukemia = tested on: K-562 leukemia
MALME-3M melanoma = tested on: MALME-3M melanoma
MDA-MB-231 breast = tested on: MDA-MB-231 breast
RXF 393 renal = tested on: RXF 393 renal
SF-268 CNS = tested on: SF-268 CNS
SF-295 CNS = tested on: SF-295 CNS
SF-539 CNS = tested on: SF-539 CNS
UACC-257 melanoma = tested on: UACC-257 melanoma
M14 melanoma = tested on: M14 melanoma
HCT-15 colon = tested on: HCT-15 colon
HT29 colon = tested on: HT29 colon
SNB-75 CNS = tested on: SNB-75 CNS
SNB-19 CNS = tested on: SNB-19 CNS
U251 CNS = tested on: U251 CNS
PC-3 prostate = tested on: PC-3 prostate
SK-MEL-5 melanoma = tested on: SK-MEL-5 melanoma
UACC-62 melanoma = tested on: UACC-62 melanoma
LOX IMVI melanoma = tested on: LOX IMVI melanoma
SK-MEL-28 melanoma = tested on: SK-MEL-28 melanoma

| Compound | growth (DU-145 prostate) | growth (K-562 leukemia) | growth (MALME-3M melanoma) | growth (MDA-MB-231 breast) | growth (RXF 393 renal) | growth (SF-268 CNS) | growth (SF-295 CNS) | growth (SF-539 CNS) | growth (UACC-257 melanoma) | growth (M14 melanoma) | growth (HCT-15 colon) | growth (HT29 colon) | growth (SNB-75 CNS) | growth (SNB-19 CNS) | growth (U251 CNS) | growth (PC-3 prostate) | growth (SK-MEL-5 melanoma) | growth (UACC-62 melanoma) | growth (LOX IMVI melanoma) | growth (SK-MEL-28 melanoma) |
| --- | --- | --- | --- | --- | --- | --- | --- | --- | --- | --- | --- | --- | --- | --- | --- | --- | --- | --- | --- | --- |
| O=c1[nH]cc(N(CCCl)CCCl)c(=O)[nH]1 | 52.4% | 83% | 62.5% | 95.2% | 68.6% | 52% | 49.6% | 46.2% | 62% | 73.5% | 75.6% | 63.4% | 62.9% | 65.1% | 64.7% | 49.5% | 82% | 64% | 46% |  |
| COc1ccc([As]=[As]c2ccc(OC)c(NCS(=O)(=O)O)c2)cc1NCS(=O)(=O)O (stereo unspecified) | 43.1% | -2.74% (active) | -44.6% (active) | 4.41% (active) | -17.9% (active) | 17.8% | 80% | 2.54% (active) | 27.6% | 19.2% | -72.2% (active) | 39.8% | 36.9% | 0.15% (active) | -43% (active) | 32.5% | 1.61% (active) | 17% | 5.45% (active) |  |
| CC(C)OC(=O)[C@H](C)NP(=O)(Oc1ccccc1)C1CCCN(O)C1=O (stereo partly specified) | 98.1% | 94.2% | 43.6% | 92.3% | 57.2% | 93.9% | 95.6% | 87.7% | 93.8% | 66.5% | 93.1% | 91.7% | 108% | 98.8% | 105% | 94.5% | 99.2% | 71.8% | 85.3% |  |
| COc1ccc2c(c1)c(C1(O)CC(CSC#N)OC1=O)cn2C(=O)c1ccc(Cl)cc1 (stereo unspecified) | 114% | 98.5% | 81.9% | 92.9% | 114% | 106% | 90.2% | 96.3% | 95.5% | 96.4% | 98.7% | 110% | 83.7% | 99.3% | 102% | 96.2% | 111% | 88.6% | 97.8% | 150% |
| COc1ccc(/C=C\c2cc(OC)c(OC)c(OC)c2)c(NS(=O)(=O)c2ccc(F)cc2)c1O | -19.1% (active) | 18.3% | 94.3% | 8.05% (active) | 23.5% | 15.1% | 4.99% (active) | 2.76% (active) | 66.5% | 6.43% (active) | 6.21% (active) | 12.5% | 34.9% | 37.4% | 19.1% | 31.3% | -28.4% (active) | 40.1% | 19.3% |  |
| O=C(N/N=C/c1ccc(N(CCCl)CCCl)cc1)c1cccc2ccccc12 | 85.3% | 38.9% | 84.8% | 86.9% | 93.3% | 77.4% | 78.7% | 78.6% | 79.1% | 51.7% | 56.1% | 39.4% | 76.7% | 80.6% | 60.9% | 61.5% | 70.6% | 46.5% | 61.3% | 83% |
| CNC(=O)Oc1cccc(C(F)(F)F)c1 | 128% | 113% | 140% | 103% | 146% | 118% | 130% | 122% | 102% | 101% | 117% | 108% | 113% | 103% | 114% | 104% | 105% | 97.7% |  |  |
| O=C(O)c1c(Cl)n(Cc2ccc(O)cc2)c2ccc(O)cc12 | 111% | 112% | 106% | 102% | 46.6% | 101% | 101% | 98.8% | 101% | 98% | 118% | 110% | 80.6% | 106% | 106% | 72.4% | 85.8% | 98.9% | 98.8% |  |
| Nc1ccc2c(c1)Cc1cc(Br)ccc1-2 | 109% | 92.2% | 118% | 84% | 112% | 88% | 107% | 100% | 122% | 118% | 101% | 119% | 76.6% | 101% | 104% | 89.6% | 104% | 88.8% | 94.2% |  |
| Oc1c(CCl)cc(Cl)cc1CCl | 122% | 99.3% | 110% | 104% | 119% | 104% | 106% | 104% | 131% | 108% | 109% | 104% | 95.8% | 107% | 110% | 93.9% | 104% | 116% | 93.8% |  |
| C/C(=C\c1ccn(-c2ccc(N)c(F)c2)n1)[C@@H]1C[C@@H]2O[C@]2(C)CCC[C@H](C)[C@H](O)[C@@H](C)C(=O)C(C)(C)[C@@H](O)CC(=O)O1 | -26% (active) | 10.5% | 46.3% | 19.6% | 0.639% (active) | 30% | 17.1% | -26.4% (active) | 68.7% | 13.3% | 11.4% | 14.9% | -16.9% (active) | 38.4% | 24% | 14.7% | 14.7% | 21.7% | 32.4% |  |
| C/C(Cc1ccc(Cl)cc1)=C(\c1ccc(OCCN2CCOCC2)cc1)c1ccc(OC(=O)Cc2ccccc2)cc1 | 107% | 79.5% | 99% | 96.5% | 94.7% | 95.6% | 99.9% | 108% | 86.1% | 89.4% | 91.1% | 79.5% | 89.6% | 101% | 97.4% | 81.9% | 95.6% | 84.5% | 97% |  |
| CCn1nccc1NC(=O)C(=O)c1cn(Cc2ccc(F)cc2)c2cccc(OC)c12 | 106% | 79.9% | 109% | 91.9% | 90.1% | 98.1% | 106% | 98.1% | 97.6% | 88.1% | 91.8% | 112% | 91% | 90.9% | 92.1% | 90.6% | 87.3% | 78.4% | 84.2% |  |
| O=C(CCCC1CCCCC1)OCC(Cl)(Cl)Cl | 105% | 99.8% | 102% | 116% | 114% | 97.1% | 102% | 104% | 109% | 105% | 108% | 103% | 101% | 106% | 97% | 91.4% | 107% | 98.9% | 101% | 113% |
| COc1ccc(/C=C\c2cc(OC)c(OC)c(OC)c2)cc1OCC(=O)Nc1nc2ccc(OC(F)(F)F)cc2s1 | 6.56% (active) | 22.9% | 26.4% | 36.7% | 26.4% | 45.8% | 40.8% | 14% | 58.7% | 11.5% | 22.2% | 97.5% | 7.25% (active) | 42.7% | 26% | 34% | 27.3% | 31.1% | 27.1% |  |
| C#Cc1ccc2c(c1)C(c1ccccc1)=NCC(=O)N2C | 70.1% | 15.6% | 74.5% | 50.8% | 83.8% | 58.8% | 25% | 41.4% | 68.5% | 18.5% | 26.4% | 13.1% | 53.9% | 46.6% | 36.9% | 54.4% | 34.7% | 31% | 44.4% |  |
